Calls of active or inactive are those of the source. The calls were made as follows: active = hit-call score of the fitted dose curve at least 0.9, where 1 is the maximum; inactive = score below 0.9.
Tests used:
Conditions in all cases: mRNA level, 48 h; actives raise or lower the signal
[1] = read-out: Pro-epidermal growth factor (Homo sapiens) (UniProt P01133); test: LTEA_HepaRG_EGF: Life Technologies and Expression Analysis (LTEA) Assay for Epidermal growth factor (EGF) using HepaRG (AID 2283489)
Summary of the method: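 EGF expression changes in human HepaRG cells are scored by bidirectional fitting relative to 0.5% DMSO controls. Chemicals are tested at eight half-log concentrations up to 100 uM for 48 h in serum-free induction medium.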

[2] = read-out: Early growth response protein 1 (EGR1) transcription factor, EGR1 (gene 1958); test: LTEA_HepaRG_EGR1: Life Technologies and Expression Analysis (LTEA) Assay for Early growth response protein 1 (EGR1) transcription factor using HepaRG (AID 2283490)
Summary of the method: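 EGR1 transcript levels quantified by qRT-PCR (Fluidigm arrays) against three housekeeping genes after 48 h chemical exposure of HepaRG cells. Eight-point half-log series topping at 100 uM, 0.5% DMSO vehicle, analyzed for gain or loss.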

[3] = read-out: Ezrin (EZR), EZR (gene 7430); test: LTEA_HepaRG_EZR: Life Technologies and Expression Analysis (LTEA) Assay for Ezrin (EZR) using HepaRG (AID 2283491)
Summary of the method: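 Differentiated human HepaRG cells, 48 h after plating, were exposed in serum-free induction medium for 48 hours to eight half-log concentrations up to 100 uM in 0.5% DMSO. EZR mRNA was measured by TaqMan qRT-PCR, normalized to ACTB, GAPDH and POLR2A, and fitted bidirectionally against DMSO.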

[4] = read-out: Cytochrome P450 3A7 (Homo sapiens) (UniProt P24462); test: LTEA_HepaRG_CYP3A7: Life Technologies and Expression Analysis (LTEA) Assay for CYP3A7 using HepaRG (AID 2283492)
Summary of the method: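 Cells were thawed, plated, cultured 48 h, then treated for a further 48 h with chemicals (eight-point half-log series from 100 uM, 0.5% DMSO). RNA was isolated and CYP3A7 expression quantified by qRT-PCR normalised to ACTB, GAPDH and POLR2A.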

[5] = read-out: CYP3A5 (gene 1577); test: LTEA_HepaRG_CYP3A5: Life Technologies and Expression Analysis (LTEA) Assay for CYP3A5 using HepaRG (AID 2283493)
Summary of the method: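 Human HepaRG hepatic cells receive 48 h chemical treatment at eight concentrations (half-log steps from 100 uM) in 0.5% DMSO. Expression of CYP3A5 is quantified by Fluidigm qRT-PCR and normalized to three reference genes.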

[6] = read-out: Fatty Acid-Binding Protein 1 (FABP1), FABP1 (gene 2168); test: LTEA_HepaRG_FABP1: Life Technologies and Expression Analysis (LTEA) Assay for Fatty Acid-Binding Protein 1 (FABP1) using HepaRG (AID 2283494)
Summary of the method: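 FABP1 expression by TaqMan qRT-PCR, normalised to three housekeeping genes, in HepaRG cells after 48 h chemical treatment. Eight-point half-log series topping at 100 uM in 0.5% DMSO, duplicates; gain or loss fitted relative to vehicle.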

[7] = read-out: Cytochrome P450 4A22 (Homo sapiens) (UniProt Q5TCH4); test: LTEA_HepaRG_CYP4A22: Life Technologies and Expression Analysis (LTEA) Assay for Cytochrome P450 4A22 (CYP4A22) using HepaRG (AID 2283495)
Summary of the method: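 Cryopreserved HepaRG cells, plated and cultured 48 h, then switched to serum-free induction medium and treated 48 h (duplicates, up to 100 uM, half-log steps, 0.5% DMSO). Expression change of CYP4A22 was fitted bidirectionally against vehicle.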

[8] = read-out: Cytochrome P450 7A1 (Homo sapiens) (UniProt P22680); test: LTEA_HepaRG_CYP7A1: Life Technologies and Expression Analysis (LTEA) Assay for Cytochrome P450 7A1 (CYP7A1) using HepaRG (AID 2283496)
Summary of the method: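 HepaRG, 48 h exposure, 8-pt half-log series from 100 uM, 0.5% DMSO vehicle, duplicates. Readout: TaqMan qRT-PCR mRNA vs three housekeeping genes; bidirectional curve fit against DMSO baseline.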

[9] = read-out: Glutathione S-Transferase (GSTA2), GSTA2 (gene 2939); test: LTEA_HepaRG_GSTA2: Life Technologies and Expression Analysis (LTEA) Assay for Glutathione S-Transferase (GSTA2) using HepaRG (AID 2283497)
Summary of the method: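 GSTA2 transcript levels came from Fluidigm TaqMan qRT-PCR normalized to three housekeeping genes, fitted in both directions against DMSO. HepaRG cultures received chemicals for 48 h in serum-free induction medium (0.5% DMSO), 8 half-log concentrations up to 100 uM, duplicate.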

[10] = read-out: growth arrest and DNA damage 45 (GADD45G), GADD45G (gene 10912); test: LTEA_HepaRG_GADD45G: Life Technologies and Expression Analysis (LTEA) Assay for growth arrest and DNA damage 45 (GADD45G) using HepaRG (AID 2283499)
Summary of the method: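 Human hepatic HepaRG line treated 48 h with chemicals (eight concentrations, half-log steps from 100 uM); transcript induction or repression of GADD45G scored by qRT-PCR versus DMSO vehicle.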

[11] = read-out: Glutathione S-transferase M3 (GSTM3), GSTM3 (gene 2947); test: LTEA_HepaRG_GSTM3: Life Technologies and Expression Analysis (LTEA) Assay for Glutathione S-transferase M3 (GSTM3) using HepaRG (AID 2283501)
Summary of the method: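 Changes in GSTM3 expression, an oxidative-stress marker, were scored by bidirectional curve fitting against 0.5% DMSO vehicle. Human HepaRG cultures received chemicals for 48 h in duplicate, highest concentration 100 uM with half-log dilutions.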

[12] = read-out: Heat shock 70 kDa protein 1 (HSPA1A), gene 3303; test: LTEA_HepaRG_HSPA1A: Life Technologies and Expression Analysis (LTEA) Assay for Heat shock 70 kDa protein 1 (HSPA1A) using HepaRG (AID 2283502)
Summary of the method: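 Cells were plated and cultured for 48 h, then switched to serum-free induction medium. Chemicals were added at eight half-log concentrations up to 100 uM for 48 h. RNA was then isolated and HSPA1A measured by qRT-PCR with bidirectional curve fitting against DMSO.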

[13] = read-out: Hypoxia-inducible factor 1-alpha (Homo sapiens) (UniProt Q16665); test: LTEA_HepaRG_HIF1A: Life Technologies and Expression Analysis (LTEA) Assay for Hypoxia-inducible factor 1 (HIF1A) Trancription factor using HepaRG (AID 2283503)
Summary of the method: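 HIF1A transcript level read by qRT-PCR (ACTB, GAPDH, POLR2A normalization) after 48 h chemical exposure of HepaRG cultures. Eight half-log concentrations, top 100 uM, 0.5% DMSO vehicle, duplicates; bidirectional curve fit against DMSO baseline.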

[14] = read-out: 3-Hydroxy-3-Methylglutaryl-CoA Synthase 2 (HMGCS2), HMGCS2 (gene 3158); test: LTEA_HepaRG_HMGCS2: Life Technologies and Expression Analysis (LTEA) Assay for 3-Hydroxy-3-Methylglutaryl-CoA Synthase 2 (HMGCS2) using HepaRG (AID 2283504)
Summary of the method: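 Expression of HMGCS2 in human HepaRG liver cells is measured by qRT-PCR 48 h after dosing (highest 100 uM, half-log series, 0.5% DMSO). Values come from bidirectional concentration-response fitting with DMSO as baseline.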

[15] = read-out: HGF (gene 3082); test: LTEA_HepaRG_HGF: Life Technologies and Expression Analysis (LTEA) Assay for Hepatocyte Growth Facto (HGF) using HepaRG (AID 2283505)
Summary of the method: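 Gain or loss of HGF mRNA in human HepaRG liver cells after 48 h chemical exposure; eight concentrations up to 100 uM with 0.5% DMSO vehicle, quantified by TaqMan qRT-PCR.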

[16] = read-out: Insulin Like Growth Factor 1 (IGF1), IGF1 (gene 3479); test: LTEA_HepaRG_IGF1: Life Technologies and Expression Analysis (LTEA) Assay for Insulin Like Growth Factor 1 (IGF1) using HepaRG (AID 2283506)
Summary of the method: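 Cells are thawed, plated and cultured 48 h, then exposed in duplicate to chemical (highest 100 uM, half-log steps, 0.5% DMSO) for another 48 h. Total RNA is analysed by Fluidigm qRT-PCR for IGF1 expression relative to vehicle.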

[17] = read-out: Intercellular Adhesion Molecule 1 (ICAM1), ICAM1 (gene 3383); test: LTEA_HepaRG_ICAM1: Life Technologies and Expression Analysis (LTEA) Assay for Intercellular Adhesion Molecule 1 (ICAM1) using HepaRG (AID 2283507)
Summary of the method: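 Gain or loss of transcript in HepaRG hepatic cells is quantified by qRT-PCR after 48 h chemical exposure (up to 100 uM, half-log steps), with DMSO as baseline.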

[18] = read-out: Insulin-like growth factor-binding protein 1 (IGFBP1), IGFBP1 (gene 3484); test: LTEA_HepaRG_IGFBP1: Life Technologies and Expression Analysis (LTEA) Assay for Insulin-like growth factor-binding protein 1 (IGFBP1) using HepaRG (AID 2283508)
Summary of the method: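 mRNA induction or loss was quantified by qRT-PCR after 48 h chemical exposure of human HepaRG cells, with 0.5% DMSO as vehicle and baseline. Concentration-response over eight points up to 100 uM.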

[19] = read-out: Glutamate-cysteine ligase catalytic (GCLC), GCLC (gene 2729); test: LTEA_HepaRG_GCLC: Life Technologies and Expression Analysis (LTEA) Assay for Glutamate-cysteine ligase catalytic (GCLC) using HepaRG (AID 2283498)
Summary of the method: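 Expression by TaqMan qRT-PCR, normalized to three housekeeping genes (ACTB, GAPDH, POLR2A), with up- or down-regulation fitted against DMSO. HepaRG cells dosed in duplicate for 48 h with 8 half-log concentrations up to 100 uM, vehicle 0.5% DMSO.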

[20] = read-out: Glutamate-cysteine ligase regulatory (GCLM), GCLM (gene 2730); test: LTEA_HepaRG_GCLM: Life Technologies and Expression Analysis (LTEA) Assay for Glutamate-cysteine ligase regulatory (GCLM) using HepaRG (AID 2283500)
Summary of the method: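 Endpoint is GCLM transcript level by qRT-PCR, normalized to three housekeeping genes, after 48 h chemical exposure of human HepaRG cells (0.5% DMSO vehicle, top 100 uM, half-log dilutions). Fitting was bidirectional relative to DMSO.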

Measured: AC50

Chain of Cytochrome P450 3A7 (Homo sapiens) (P24462 whole entry, looked up): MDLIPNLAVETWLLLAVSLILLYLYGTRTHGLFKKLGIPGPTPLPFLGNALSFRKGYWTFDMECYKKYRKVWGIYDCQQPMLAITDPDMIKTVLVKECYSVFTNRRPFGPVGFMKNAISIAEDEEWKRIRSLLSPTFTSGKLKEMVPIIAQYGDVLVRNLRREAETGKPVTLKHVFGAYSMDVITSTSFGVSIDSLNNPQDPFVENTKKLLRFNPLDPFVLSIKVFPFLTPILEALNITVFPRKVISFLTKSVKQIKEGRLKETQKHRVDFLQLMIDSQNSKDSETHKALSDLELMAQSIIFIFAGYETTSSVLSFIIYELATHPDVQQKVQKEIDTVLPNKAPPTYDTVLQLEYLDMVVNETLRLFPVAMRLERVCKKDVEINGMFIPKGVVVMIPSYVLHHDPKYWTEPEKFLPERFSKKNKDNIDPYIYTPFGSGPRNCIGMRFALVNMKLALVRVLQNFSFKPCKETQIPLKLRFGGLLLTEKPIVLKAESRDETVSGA
Chain of Hypoxia-inducible factor 1-alpha (Homo sapiens) (Q16665 whole entry, looked up): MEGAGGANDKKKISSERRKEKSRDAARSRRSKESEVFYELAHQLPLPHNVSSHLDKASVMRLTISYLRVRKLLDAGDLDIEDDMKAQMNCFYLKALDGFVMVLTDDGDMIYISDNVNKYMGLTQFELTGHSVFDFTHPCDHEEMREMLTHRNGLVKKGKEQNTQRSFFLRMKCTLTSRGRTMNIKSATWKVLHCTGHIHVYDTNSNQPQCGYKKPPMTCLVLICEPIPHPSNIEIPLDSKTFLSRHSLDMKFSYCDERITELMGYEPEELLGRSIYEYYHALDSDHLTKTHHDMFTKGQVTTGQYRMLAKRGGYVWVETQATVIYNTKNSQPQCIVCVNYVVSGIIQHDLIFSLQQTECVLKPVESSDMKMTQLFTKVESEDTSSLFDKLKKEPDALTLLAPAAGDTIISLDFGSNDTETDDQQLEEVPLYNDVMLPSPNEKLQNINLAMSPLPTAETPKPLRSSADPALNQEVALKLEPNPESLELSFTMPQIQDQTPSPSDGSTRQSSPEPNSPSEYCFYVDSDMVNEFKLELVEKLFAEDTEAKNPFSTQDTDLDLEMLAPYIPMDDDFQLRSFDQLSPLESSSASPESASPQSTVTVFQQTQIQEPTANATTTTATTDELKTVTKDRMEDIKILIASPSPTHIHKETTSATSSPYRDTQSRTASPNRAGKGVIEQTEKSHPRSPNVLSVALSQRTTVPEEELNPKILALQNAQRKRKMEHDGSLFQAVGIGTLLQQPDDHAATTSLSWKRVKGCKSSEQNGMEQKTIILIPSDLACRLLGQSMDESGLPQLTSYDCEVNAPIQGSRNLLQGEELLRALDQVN

CNC(=O)Oc1cccc2ccccc12
not listed: [19] | [20]
inactive: all other assays above

N#Cc1c(Cl)cccc1Cl
inactive: all assays above

COCC(C)N(C(=O)CCl)c1c(C)csc1C (stereo not given)
active: [1] 50 µM | [6] 50 µM | [8] 29.5 µM | [9] 25 µM | [16] 50 µM
not listed: [7] | [13] | [19]
inactive: all other assays above

Source: PubChem BioAssay (EPA / NIEHS)
